The values that follow come from PubChem BioAssay (NCATS).

Several values for one entry are separate records, joined by “and”; a condition that tells them apart may be missing. Equal entries are not always repeated. Unmarked numbers belong to inactive results. Inconclusive results are not listed. Activity calls are given as the source filed them. Unless noted, calls follow the shape of the dose curve; as a rule, active = well fitted curve in either direction with a large enough effect (not every such curve was filed as active); inconclusive = small, poorly fitted or top-dose-only effect, or another doubt; inactive = flat fitted curve, though single readings scatter. Peptide text beside a SMILES is read from it. Bounds are passed on as bounds.

Test [1] in a line: AP1 Signaling Pathway (AID 357).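 Also: ME-180 reporter cells stimulated with EGF at its EC50 level; % is scaled to controls: 0 for no effect and ±100 for the full control effect.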 The essentials:
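Read-out was the 460nm/530nm emission ratio (excitation 405nm) after CCF4 loading for 2.5 hours at room temperature. Cells carried an AP-1-driven beta-lactamase reporter, were stimulated with EC50 EGF plus compound for 5 hours, and AC50 values came from titrations.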

Test [2] is described as follows: NFAT Signaling Pathway (AID 444).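 Also: carbachol stimulus at about its EC50 of 1 µM final; % is scaled to controls: 0 for no effect and ±100 for the full control effect.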 As to conditions: Jurkat NFAT-bla M1, carbachol, beta-lactamase ratio, 5 h. In outline: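 Jurkat cells carrying an NFAT-driven β-lactamase reporter and co-transfected muscarinic M1 receptor were treated with compound plus carbachol (1 uM final, an EC50 level) for 5 h at 37 °C. CCF4 loading followed for 1 h at RT; 460/530 nm ratio gave %activity.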

Test [3] is described as follows: Stat Signaling Pathway (AID 446).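 Also: ME-180 cervical cancer cells given 40 pM IL-6 alongside compound; SIE-controlled beta-lactamase reporter measured as 460/530 nm FRET emission ratio; % is scaled to controls: 0 for no effect and ±100 for the full control effect.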 The essentials: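 ME-180 SIE-bla cells; overnight plating; cpd + IL-6 40 pM, 5 h, 37 C; LiveBLAzer 2.5 h RT; 460/530 nm emission ratio. Normalized to 300 pM IL-6 and 125 nM JAK inhibitor controls.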
The target of test [4] is Glucocorticoid receptor (Homo sapiens) (UniProt P04150). The test can be described thus: GR-GFP Redistribution (AID 450;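 active = compounds whose dose series gives a full or clear partial fitted curve of increased nuclear translocation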; also: potency is read from the fitted curve at half-maximal effect). As to conditions: U2OS GR-GFP nuclear translocation, laser cytometry, 2 h.
Test [5] shares this target. The test can be described thus: GR-EFC Redistribution (AID 451; calls by dose curve; also: potency is read from the fitted curve at half-maximal effect). The conditions noted are these: CHO-K1 GR-EFC translocation, beta-gal luminescence, 2 h. In outline: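 CHO-K1 cells stably expressing nuclear-localized β-gal enzyme acceptor and GR fused C-terminally to the enzyme donor fragment; ligand-driven nuclear translocation restores β-gal by complementation. Compounds titrated up to 46 uM final, 2 h at 37 °C; luminescence read.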

Test [6] deals with Cytochrome P450 1A2 (Homo sapiens) (UniProt P05177). The test can be described thus: p450-cyp1a2 (AID 410; calls by dose curve; also: potency is read from the fitted curve at half-maximal effect;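 as to activity change, negative = inhibition: -100% = full effect of reference inhibitor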). The essentials:
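Inhibition was calculated relative to 57 uM furafylline (full inhibition). The reaction used human CYP1A2 at 20nM with Luciferin-ME at its Km, 100uM, driven by an NADPH-regenerating system for 60 min at room temperature.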

Test [7] in a line: Cell Viability - BJ (AID 421; calls by dose curve;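 also: potency is read from the fitted curve at half-maximal effect; cells exposed to compound for 40 hours at 37 °C before readout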). The conditions noted are these: BJ fibroblast viability, qHTS. In outline: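 Luminescent ATP signal (CellTiter-Glo, 20 min at room temperature) served as the read-out of viable BJ cells after 40 hours of compound treatment. Responses were scaled between DMSO and 100 uM tamoxifen, and AC50 values were obtained by Hill modeling.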
Test [8] is described as follows: Cell Viability - Jurkat (AID 426;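 active = dose-dependent loss of cell ATP signal giving a full or clear fitted curve, ranked by lower potency value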;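 also: potency is read from the fitted curve at half-maximal effect; cells exposed to compound for 40 hours at 37 °C before ATP read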). The conditions noted are these: qHTS. The essentials:
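Seed 5000 Jurkat E6-1 cells/well; add compound; incubate 40 hr at 37 °C; add CellTiter-Glo; wait 20 min at room temperature; read luminescence. Fit concentration-response with Hill equation for AC50.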

The nature of test [9]: Cell Viability - Hek293 (AID 427;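 active = compounds whose dose-response curve shows a full or clear partial loss of cell viability, called from curve shape rather than a numeric limit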;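 also: potency is read from the fitted curve at half-maximal effect; cells exposed to compound for 40 hours at 37 °C before reading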). As to conditions: qHTS. The essentials: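 Luminescent ATP read-out (CellTiter-Glo, 20 min RT) after 40 hr compound exposure at 37 °C in complete medium. Signal normalized to DMSO (basal) and 100 uM tamoxifen (100% inhibition); concentration-response fitted with the standard Hill equation to give AC50.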
A short description of test [10]: Cell Viability - MRC5 (AID 434; calls by dose curve;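 also: potency is read from the fitted curve at half-maximal effect; cells exposed to compound for 40 hours at 37 °C; potency reflects cytotoxicity seen as loss of intracellular ATP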). The conditions noted are these: MRC5 lung fibroblast viability, qHTS. The essentials:
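MRC5 normal human lung fibroblasts (1500/well) were treated with compounds for 40 hr at 37 °C in complete medium, and viable cells were measured as intracellular ATP by CellTiter-Glo luminescence. AC50 came from Hill fits, normalized to DMSO and 100 uM tamoxifen.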

Sequence of Glucocorticoid receptor (Homo sapiens) (P04150 whole entry, looked up, the tested form may be a part): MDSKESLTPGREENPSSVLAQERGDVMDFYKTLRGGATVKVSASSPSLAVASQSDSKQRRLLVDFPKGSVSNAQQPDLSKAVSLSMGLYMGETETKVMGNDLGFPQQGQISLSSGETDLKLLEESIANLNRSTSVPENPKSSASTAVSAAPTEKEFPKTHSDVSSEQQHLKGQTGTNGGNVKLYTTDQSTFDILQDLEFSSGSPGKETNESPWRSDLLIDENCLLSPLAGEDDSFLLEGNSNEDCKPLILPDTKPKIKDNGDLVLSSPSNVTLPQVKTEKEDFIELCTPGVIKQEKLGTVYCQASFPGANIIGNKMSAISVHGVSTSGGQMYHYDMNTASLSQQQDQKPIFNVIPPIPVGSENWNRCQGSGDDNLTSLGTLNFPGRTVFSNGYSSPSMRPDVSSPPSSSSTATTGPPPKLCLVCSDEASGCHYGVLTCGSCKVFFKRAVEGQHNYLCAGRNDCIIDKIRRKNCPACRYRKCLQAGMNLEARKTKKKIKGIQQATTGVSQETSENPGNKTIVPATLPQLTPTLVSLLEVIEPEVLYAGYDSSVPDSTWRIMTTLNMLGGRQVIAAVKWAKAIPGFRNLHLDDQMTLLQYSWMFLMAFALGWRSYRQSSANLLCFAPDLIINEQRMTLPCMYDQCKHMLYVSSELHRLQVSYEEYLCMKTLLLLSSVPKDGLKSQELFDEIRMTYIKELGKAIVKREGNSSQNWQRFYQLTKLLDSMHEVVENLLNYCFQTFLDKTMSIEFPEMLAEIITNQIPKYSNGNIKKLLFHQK
Sequence of Cytochrome P450 1A2 (Homo sapiens) (P05177 whole entry, looked up): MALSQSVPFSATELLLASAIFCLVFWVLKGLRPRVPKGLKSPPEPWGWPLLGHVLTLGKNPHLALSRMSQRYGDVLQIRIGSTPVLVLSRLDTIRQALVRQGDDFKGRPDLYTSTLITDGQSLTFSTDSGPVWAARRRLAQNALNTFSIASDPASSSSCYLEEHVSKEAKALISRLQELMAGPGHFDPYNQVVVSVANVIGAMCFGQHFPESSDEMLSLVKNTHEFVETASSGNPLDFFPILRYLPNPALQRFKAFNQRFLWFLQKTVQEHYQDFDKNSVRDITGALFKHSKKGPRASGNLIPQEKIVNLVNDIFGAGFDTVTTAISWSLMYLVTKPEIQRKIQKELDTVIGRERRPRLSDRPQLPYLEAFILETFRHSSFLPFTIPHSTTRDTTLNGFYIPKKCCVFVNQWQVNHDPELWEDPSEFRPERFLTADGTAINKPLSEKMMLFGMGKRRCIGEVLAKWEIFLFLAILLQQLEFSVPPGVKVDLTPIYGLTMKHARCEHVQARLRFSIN

As for `N=C(N=C(N)N)N1CCOCC1`, the result in test [1] and in [3] was inactive. For the same molecule, the activity change, negative = inhibition in test [2] (at 17.2 µM (top of the series)) was -6.61%. For the same molecule, the Potency was > 20.6 µM and > 46 µM in [4]; > 20.6 µM and > 46 µM in test [5].

In the case of `Nc1cc(C(Cl)=C(Cl)Cl)c(S(N)(=O)=O)cc1S(N)(=O)=O`, the outcome in test [1] and in test [3] was inactive. Besides, the activity change, negative = inhibition in test [2] (at 17.2 µM (top of the series)) is -0.14%. For the same molecule, the Potency in test [4] and in test [5] was greater than 20.6 µM throughout.

As for `CCN(CC)CCOc1ccc(Cc2ccccc2)cc1`, the Potency was 12.6 µM (active) in test [6], greater than 46 µM in [4] and greater than 46 µM in [5].

As to `CC(=O)N1CCN(c2ccc(OC[C@H]3CO[C@](Cn4ccnc4)(c4ccc(Cl)cc4Cl)O3)cc2)CC1`, the Potency in test [4] and in [5] was greater than 46 µM each time.

Regarding `CNC[C@H](O)c1ccc(O)c(O)c1`, the molecule was classed as inactive in [1] and in [3]. Besides, in [2] (at 38 µM (top of the series)), the activity change, negative = inhibition was 1.71% and -6.16%.

For the molecule `O=C(NCC1CCCCN1)c1cc(OCC(F)(F)F)ccc1OCC(F)(F)F` (stereo not drawn), the molecule was called inactive in test [1] and in test [3]. Further, the activity change, negative = inhibition in test [2] (at 17.2 µM (top of the series)) was -8.46%.

As to `CCCCN(CCCC)CCC(O)c1cc2c(Cl)cc(Cl)cc2c2cc(C(F)(F)F)ccc12` (stereo not drawn), the result in test [1] and in test [3] was inactive. Further, the activity change, negative = inhibition in [2] (at 17.2 µM (top of the series)) was 14.4%. For the same molecule, the Potency in test [4] and in [5] was greater than 20.6 µM throughout.

For `CN1CCC(=C2c3ccccc3CCc3sccc32)CC1`, in [6], the Potency result is “inactive”. In addition, in [3], the molecule was classed as inactive.

With `CCN(CC)C(=S)SSC(=S)N(CC)CC`, the Potency in [6] was 6.31 µM (active) and 1.58 µM (active); in [4] it was > 46 µM and > 20.6 µM; in test [5], > 46 µM and > 20.6 µM.

For the molecule `O=C1NC(=O)C(c2ccccc2[N+](=O)[O-])=C1Nc1ccc(O)c(Cl)c1`, the Potency in test [6] was 7.94 µM (active); in test [4] it was greater than 46 µM; in test [5], greater than 46 µM. Moreover, in [2] (at 38 µM (top of the series)), the activity change, negative = inhibition is -15.2%. In test [3], the outcome was inactive.

As for `COC(=O)[C@H](Cc1ccccc1)NC(=O)[C@@H](N)CC(=O)O` (H-Asp-Phe-OMe), the Potency in [7], in test [8], in [9] and in [10] was greater than 92 µM throughout.

On to `COc1cc(OC)c(C(=O)CCCN2CCCC2)c(OC)c1`, for which the result in test [1] and in test [3] was inactive. For the same molecule, the Potency in test [4] and in test [5] was greater than 20.6 µM each time.

`CCCOc1ccc2nc(NC(=O)OC)[nH]c2c1`: the molecule was called inactive in test [1] and in test [3]. Moreover, in [4], the Potency was greater than 20.6 µM.

As to `Cc1cccc(CN2CCN(C(c3ccccc3)c3ccc(Cl)cc3)CC2)c1` (stereo not drawn), the molecule was classed as inactive in test [1] and in test [3]. Further, the Potency in test [4] is greater than 20.6 µM.

Regarding `C[C@H](Cc1ccc(O)c(O)c1)[C@@H](C)Cc1ccc(O)c(O)c1`, the values for the Potency in test [6], in [4] and in test [5] were 31.6 µM (active), greater than 46 µM and greater than 46 µM, respectively.

For the molecule `CN(C)CCCC1(c2ccc(F)cc2)OCc2cc(C#N)ccc21` (stereo not drawn), the call in [1] and in [3] was inactive. Moreover, in [4], the Potency is greater than 20.6 µM.

With `CN(C)c1ccc2nc3ccc(=[N+](C)C)cc-3sc2c1`, the Potency in [8] was 14.2 µM (active); in test [9] it was 35.6 µM (active); in [10] it was 37.8 µM (active).

In the case of `CC(C)(S)[C@@H](N)C(=O)O`, the outcome in test [1] and in [3] was inactive. The Potency in [4] was greater than 20.6 µM.

Regarding `CC(C)Oc1ccc2c(=O)c(-c3ccccc3)coc2c1`, the outcome in test [1] and in [3] was inactive. For the same molecule, in test [2] (at 17.2 µM (top of the series)), the activity change, negative = inhibition is 5.32%. Also, the Potency in test [4] was greater than 20.6 µM.

Consider `CCOC(=O)C1=C(O)C(=O)N(Cc2ccccc2)C1`, for which the Potency was 1 µM (active) in [6], greater than 46 µM in test [4] and greater than 46 µM in [5].

Turning to `COC(=O)C1=C(C)NC(C)=C(C(=O)OC(C)C)C1c1cccc2nonc12` (stereo not drawn), the Potency in test [6] was 31.6 µM (active); in test [4], greater than 46 µM; in test [5], greater than 46 µM.

With `CC(C)[N+]1(C)[C@@H]2CC[C@H]1CC(OC(=O)C(CO)c1ccccc1)C2` (stereo partly drawn), the outcome in test [1] and in test [3] was inactive. The activity change, negative = inhibition in test [2] (at 17.2 µM (top of the series)) is -79.9% (active).

Consider `O=C(NCCO[N+](=O)[O-])c1cccnc1`, for which the Potency result in [6] is “inactive”. The Potency in test [4] and in test [5] was greater than 46 µM in each case.

In the case of `O=c1ccc2ccc(O)c(O)c2o1`, the result in [1] and in [3] was inactive. In addition, the activity change, negative = inhibition in test [2] (at 38 µM (top of the series)) is -9.14%. Also, the Potency in [4] and in [5] was greater than 46 µM in each case.
